From PubChem BioAssay
Active and inactive are the calls of the source. Unless noted, how the calls were made is not given here.

What was measured:
[1] = anti-His antibody binders, primary screen, artefact control for SMM control protein annotation, biochemical, small-molecule microarray, 635 nm fluorescence (AID 1128); conditions: anti-His Alexa647 antibody binding, higher = more signal;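 further: score merges feature fluorescence with signal-to-noise for each printed compound spot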
[2] = test system: Human papillomavirus type 1a E7 protein (residues 1-88); assay: HPV1a E7 small-molecule binders, primary screen, biochemical, small-molecule microarray, residues 1-88, 635 nm (AID 1129); conditions: small-molecule microarray binding, fluorescence 635 nm; higher = more signal
[3] = biological target: Focal adhesion kinase 1 (Homo sapiens) (UniProt Q05397); assay: small-molecule microarray binders of FAK, primary screen, biochemical, 635/667 nm fluorescence, BSA, DTT (AID 1130); conditions: PTK2 binding, 635 nm fluorescence, higher = more signal;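 further: composite of spot emission at 667 nm and signal to noise over triplicate slides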
[4] = test system: Fibrinogen (Alexa647-labelled); assay: fibrinogen binders on compound microarrays, profiling panel, artefact control for SMM control-protein annotation, biochemical, small-molecule microarray, 635/667 nm fluorescence (AID 1131); conditions: fibrinogen-A647 binding fluorescence, higher = more signal;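 further: z-score merges 667 nm fluorescence with per-spot signal-to-noise over triplicate slides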
[5] = biological target: Follistatin (Homo sapiens) (UniProt P19883); assay: follistatin binders on small-molecule microarrays, primary screen, biochemical, small-molecule microarray, 635/667 nm fluorescence (AID 1132); conditions: FST binding, 635 nm fluorescence, higher = more signal
[6] = biological target: Fibroblast growth factor 2 (Homo sapiens) (UniProt P09038); assay: FGF2 binders on small-molecule microarrays, primary screen, biochemical, small-molecule microarray, 635/667 nm fluorescence (AID 1133); conditions: small-molecule microarray binding, FGF2, fluorescence 635/667; higher = more signal
[7] = mitochondrial membrane potential change in A549 cells, profiling panel, cell-based, JC-1 fluorescence, basal, 24 h, 100 nL (AID 1138); conditions: higher = more signal;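 further: A549 lung adenocarcinoma cells under basal conditions with no added stimulus; test concentration not given here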
[8] = test system: Lefty1; assay: Lefty1 binders on small-molecule microarrays, primary screen, biochemical, small-molecule microarray, 635/667 nm fluorescence (AID 1139); conditions: small-molecule microarray binding, fluorescence 635/667; higher = more signal
[9] = test system: wheat germ agglutinin (Triticum aestivum), Alexa647-labelled; assay: wheat germ agglutinin binders on compound microarrays, profiling panel, artefact control for SMM control-protein annotation, biochemical, small-molecule microarray, 635/667 nm fluorescence (AID 1140); conditions: WGA-A647 binding, 635 nm fluorescence, higher = more signal;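 further: score merges 667 nm feature emission with signal to noise over triplicate slides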
[10] = biological target: Luciferin 4-monooxygenase (Photinus pyralis) (UniProt P08659); assay: firefly luciferase enzyme inhibitors, primary screen, biochemical, luminescence, purified enzyme, 2006 set (AID 1141); conditions: SteadyGlo luminescence, 30 min, higher = more signal, called active from +8 up or from −8 down;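 further: cell-free assay with purified firefly luciferase at 100 ng per well in PBS; test concentration not given here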
[11] = test system: Wnt5a (protein binding on small-molecule microarray); assay: Wnt5a binders on small-molecule microarray, primary screen, biophysical, 635/667 nm fluorescence (AID 1142); conditions: 635 nm fluorescence, higher = more signal;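 further: fluorescence read at 667 nm with signal to noise per printed feature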
[12] = cell viability in Huh7 cells, primary screen, cytotoxicity control for HCV replication inhibitor project, CellTiter-Glo luminescence, basal, 48 h (AID 1143); conditions: Huh7 HCV replicon, higher = more signal, called active from +8 up or from −8 down;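 further: Huh7 hepatoma cells carrying a hepatitis C replication reporter with no stimulus; test concentration not given here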
[13] = P. aeruginosa biofilm formation inhibitors, primary screen, PAO1 strain, BacTiter-Glo luminescence, LB-PBS (AID 1144); conditions: 12 h, higher = more signal
[14] = CREB reporter modulators without forskolin, primary screen, cell-based, PC12, CRE-LacZ reporter, unstimulated (AID 1145); conditions: no forskolin, luminescence, 4.5 h, higher = more signal, called active from +8 up or from −8 down
[15] = CREB reporter modulators under forskolin, primary screen, cell-based, PC12, CRE-LacZ reporter, forskolin-stimulated (AID 1146); conditions: luminescence, 4.5 h, higher = more signal, called active from +8 up or from −8 down;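 further: PC12 cells with 6xCRE LacZ reporter stimulated by forskolin 10 µM; beta-galactosidase reporter signal reflecting CREB driven transcription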
[16] = biological target: Streptavidin (Streptomyces avidinii) (UniProt P22629); assay: streptavidin binders on small-molecule microarray, primary screen, artefact control for SMM compound annotation, biophysical, 635/667 nm fluorescence (AID 1147); conditions: streptavidin binding, higher = more signal;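 further: signal reflects streptavidin binding to arrayed compounds as a control protein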
[17] = small-molecule binders of probe aInhba, primary screen, biochemical, small-molecule microarray, 635/667 nm fluorescence (AID 1148); conditions: higher = more signal;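 further: score merges 667nm spot fluorescence with signal-to-noise for antibody binding to printed compounds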
[18] = biological target: Torsin-1A (Homo sapiens) (UniProt O14656); assay: torsin A binders from cell lysate, primary screen, small-molecule microarray, wild-type, 635/667 nm (AID 1149); conditions: COS7 hTOR1A-WT lysate, 635 nm fluorescence, higher = more signal
[19] = biological target: Torsin-1A (Homo sapiens) (UniProt O14656); assay: small-molecule binders of mutant TOR1A in lysate, primary screen, cell lysate, small-molecule microarray, COS7 lysate, 635/667 nm fluorescence (AID 1150); conditions: COS7 hTOR1A mutant lysate, 635 nm fluorescence, higher = more signal;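 further: score pools 667 nm emission and signal to noise measuring lysate protein binding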
[20] = test system: Sonic hedgehog protein (Shh); assay: small-molecule binders of Shh protein, primary screen, biochemical, small-molecule microarray, 635/667 nm fluorescence (AID 1151); conditions: small-molecule microarray binding, 635 nm fluorescence; higher = more signal;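 further: Shh protein binding to compounds spotted on small-molecule microarray slides; score combines spot fluorescence intensity with signal-to-noise across triplicate slides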

Chain of Fibroblast growth factor 2 (Homo sapiens) (P09038 whole entry, looked up): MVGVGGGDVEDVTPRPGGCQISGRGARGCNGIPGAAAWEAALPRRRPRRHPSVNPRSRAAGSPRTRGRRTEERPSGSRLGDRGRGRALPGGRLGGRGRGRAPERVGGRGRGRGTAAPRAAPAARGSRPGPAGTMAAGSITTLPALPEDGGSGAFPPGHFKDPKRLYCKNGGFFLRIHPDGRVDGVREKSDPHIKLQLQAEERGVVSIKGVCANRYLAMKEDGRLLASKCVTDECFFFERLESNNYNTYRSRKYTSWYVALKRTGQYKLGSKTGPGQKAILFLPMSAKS
Chain of Follistatin (Homo sapiens) (P19883 whole entry, looked up): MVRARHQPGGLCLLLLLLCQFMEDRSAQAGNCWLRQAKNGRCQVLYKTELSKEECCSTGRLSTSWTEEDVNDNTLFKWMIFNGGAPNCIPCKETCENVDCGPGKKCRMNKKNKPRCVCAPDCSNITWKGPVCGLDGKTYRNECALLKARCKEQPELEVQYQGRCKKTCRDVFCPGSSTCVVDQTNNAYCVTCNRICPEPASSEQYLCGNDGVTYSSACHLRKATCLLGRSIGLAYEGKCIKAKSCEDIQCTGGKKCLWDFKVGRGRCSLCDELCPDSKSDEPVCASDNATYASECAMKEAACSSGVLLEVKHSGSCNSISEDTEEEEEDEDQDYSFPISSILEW
Chain of Torsin-1A (Homo sapiens) (O14656 whole entry, looked up): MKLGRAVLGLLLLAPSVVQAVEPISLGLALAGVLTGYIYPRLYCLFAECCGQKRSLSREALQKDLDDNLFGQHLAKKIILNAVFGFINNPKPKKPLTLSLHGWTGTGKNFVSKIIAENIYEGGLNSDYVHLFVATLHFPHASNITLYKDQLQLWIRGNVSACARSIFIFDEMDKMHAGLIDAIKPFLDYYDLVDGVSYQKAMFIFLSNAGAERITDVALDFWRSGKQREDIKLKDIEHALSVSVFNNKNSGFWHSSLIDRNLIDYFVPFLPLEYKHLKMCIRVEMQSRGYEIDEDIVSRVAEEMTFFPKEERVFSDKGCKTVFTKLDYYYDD
Chain of Focal adhesion kinase 1 (Homo sapiens) (Q05397 whole entry, looked up): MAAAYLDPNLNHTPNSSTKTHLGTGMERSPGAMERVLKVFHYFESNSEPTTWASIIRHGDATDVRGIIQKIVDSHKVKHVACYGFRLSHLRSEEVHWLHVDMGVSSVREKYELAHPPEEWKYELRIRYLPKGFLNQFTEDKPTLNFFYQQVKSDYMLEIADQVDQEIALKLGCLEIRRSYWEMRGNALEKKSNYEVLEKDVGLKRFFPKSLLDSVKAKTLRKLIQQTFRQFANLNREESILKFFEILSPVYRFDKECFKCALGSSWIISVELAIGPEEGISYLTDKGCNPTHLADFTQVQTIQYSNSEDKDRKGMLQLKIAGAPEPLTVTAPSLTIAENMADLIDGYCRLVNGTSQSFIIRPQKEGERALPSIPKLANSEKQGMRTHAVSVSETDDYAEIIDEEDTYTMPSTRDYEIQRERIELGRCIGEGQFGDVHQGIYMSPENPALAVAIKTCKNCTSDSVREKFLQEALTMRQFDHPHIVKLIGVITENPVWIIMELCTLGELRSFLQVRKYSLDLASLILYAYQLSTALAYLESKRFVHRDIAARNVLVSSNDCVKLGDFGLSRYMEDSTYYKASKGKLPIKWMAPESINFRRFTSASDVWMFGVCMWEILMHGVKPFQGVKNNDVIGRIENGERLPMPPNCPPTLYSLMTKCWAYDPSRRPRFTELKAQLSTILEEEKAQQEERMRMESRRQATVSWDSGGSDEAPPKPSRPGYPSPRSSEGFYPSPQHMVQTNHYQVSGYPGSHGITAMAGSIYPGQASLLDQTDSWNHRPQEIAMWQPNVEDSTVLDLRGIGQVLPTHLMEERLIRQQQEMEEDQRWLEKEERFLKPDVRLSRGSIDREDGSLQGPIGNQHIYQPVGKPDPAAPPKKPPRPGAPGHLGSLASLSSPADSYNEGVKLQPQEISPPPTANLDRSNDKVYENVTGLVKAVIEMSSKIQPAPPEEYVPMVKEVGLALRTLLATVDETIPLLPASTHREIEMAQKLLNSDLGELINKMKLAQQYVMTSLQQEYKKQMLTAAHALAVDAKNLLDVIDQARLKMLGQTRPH
Chain of Luciferin 4-monooxygenase (Photinus pyralis) (P08659 whole entry, looked up): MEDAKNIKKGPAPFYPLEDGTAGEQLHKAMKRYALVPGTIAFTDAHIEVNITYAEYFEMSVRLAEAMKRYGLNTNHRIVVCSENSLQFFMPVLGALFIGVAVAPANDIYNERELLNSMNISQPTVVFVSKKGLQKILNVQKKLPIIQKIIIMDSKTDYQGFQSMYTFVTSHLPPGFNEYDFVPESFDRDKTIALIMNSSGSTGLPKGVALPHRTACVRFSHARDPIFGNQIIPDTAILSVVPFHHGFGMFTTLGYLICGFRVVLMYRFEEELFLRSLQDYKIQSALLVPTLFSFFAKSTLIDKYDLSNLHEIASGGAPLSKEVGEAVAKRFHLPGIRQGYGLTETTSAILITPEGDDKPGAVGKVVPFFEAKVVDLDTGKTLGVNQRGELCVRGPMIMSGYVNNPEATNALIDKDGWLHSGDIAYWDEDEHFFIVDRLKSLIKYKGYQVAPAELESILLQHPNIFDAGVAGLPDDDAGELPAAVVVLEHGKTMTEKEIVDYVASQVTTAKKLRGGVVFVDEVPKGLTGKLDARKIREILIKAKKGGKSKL
Chain of Streptavidin (Streptomyces avidinii) (P22629 whole entry, looked up): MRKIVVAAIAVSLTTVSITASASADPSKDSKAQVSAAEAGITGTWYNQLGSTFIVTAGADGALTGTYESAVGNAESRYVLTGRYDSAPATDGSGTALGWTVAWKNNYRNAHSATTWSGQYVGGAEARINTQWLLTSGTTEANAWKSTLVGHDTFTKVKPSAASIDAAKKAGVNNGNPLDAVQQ

Compound | composite z-score [1] | composite z-score [2] | composite z-score [3] | composite z-score [4] | composite z-score [5] | composite z-score [6] | z-score [7] | composite z-score [8] | composite z-score [9] | z-score [10] | composite z-score [11] | z-score [12] | z-score [13] | z-score [14] | z-score [15] | composite z-score [16] | composite z-score [17] | composite z-score [18] | composite z-score [19] | composite z-score [20]
COCCOC(=O)N1C(=O)[C@@]2(c3cc(C#CCC(C(=O)OC)C(=O)OC)ccc31)[C@H](c1ccc(OCCO)cc1)N1[C@H](c3ccccc3)[C@H](c3ccccc3)OC(=O)[C@H]1[C@@H]2C(=O)Nc1nc2ccccc2s1 | 0.572 | 1.16 | -0.14 | 0.973 | 1.24 | 0.35 | -2.17 | 1.06 | 0.671 | -1.2 (inactive) | 0.0015 | -1.79 (inactive) | -0.45 (inactive) | 0.0384 (inactive) | 0.282 (inactive) | 0.067 | -0.101 | 0.212 | 0.264 | 1.6
COCCOC(=O)N1C(=O)[C@@]2(c3cc(C#CC4=CCCCC4)ccc31)[C@H](C(=O)N1CCCCCCC1)[C@H]1C(=O)O[C@H](c3ccccc3)[C@H](c3ccccc3)N1[C@@H]2c1ccc(OCCO)cc1 | 0.119 | 1.13 | 0.605 | 0.806 | 1.23 | 0.426 | -1.22 | 0.79 | 0.956 | -0.866 (inactive) | 0.636 | -3.96 (inactive) | -0.0896 (inactive) | -0.199 (inactive) | 0.463 (inactive) | 1.29 | 0.515 | 1.04 | 0.877 | 1.25
COCCCNC(=O)[C@@]1(c2ccc([N+](=O)[O-])cc2)CC(=O)N(CC23CC4CC(CC(C4)C2)C3)[C@@H]1c1ccc(CO)cc1I | 1.77 | 0.892 | 0.0865 | 0.705 | 1.16 | 0.614 | -0.189 | -0.122 | 0.47 | 0.482 (inactive) | 0.582 | -5.26 (inactive) | 0.142 (inactive) | -0.825 (inactive) | 0.372 (inactive) | -0.414 | 0.0906 | 0.676 | 0.0661 | 0.636
CC(C)C[C@@H]1NC(=O)[C@@]23C(=O)N[C@@H](Cc4ccccc4)C2[C@H](C)[C@@]2(C)O[C@H]2C3/C=C/C/C=C\CNC(=O)[C@@H](C)NC1=O (stereo not given in full) | -0.471 | -0.522 | -0.647 | -0.67 | 0.418 | 0.901 | 0.0204 | 0.709 | 0.808 | 0.757 (inactive) | -0.336 | -0.611 (inactive) | -0.944 (inactive) | 0.662 (inactive) | -0.268 (inactive) | -0.823 | -0.348 | 0.056 | -0.196 | 1.29
C=CCN1C(=O)[C@]2(O[C@H](CCO)[C@@H]([Si](C)(C)c3ccc(OC)cc3)[C@@H]2C)c2cc(NC(=O)c3ccc(OC)cc3)ccc21 | 1.17 | 0.668 | 0.241 | 0.318 | 1.36 | 1.21 | -1 | 1.03 | 0.286 | -0.772 (inactive) | 0.211 | -7.99 (inactive) | -0.236 (inactive) | 15.2 (active) | -1.43 (inactive) | 0.535 | 0.0541 | 0.598 | 0.726 | 2.11
COCC(=C=CC[C@H](O)c1cccc(OCCO)c1)C[C@H](O)COCc1ccccc1 | 1.09 | 1.11 | 1.24 | -0.749 | 1.21 | 1.23 | -0.177 | 0.88 | -0.41 | -0.496 (inactive) | 0.191 | -0.33 (inactive) | -0.218 (inactive) | 5.03 (inactive) | 1.74 (inactive) | -0.599 | 0.264 | 2.41 | 1.31 | 1.28
COC(=O)[C@@]1(Cc2ccc(OC)cc2)[C@H]2c3cc(C(=O)N4CCCC4)n(Cc4ccc(S(C)(=O)=O)cc4)c3C[C@H]2CN1C(=O)c1ccccc1 | 0.486 | 1.26 | 0.721 | 0.996 | 0.0078 | -0.184 | 1.26 | -0.0956 | 0.479 | 0.922 (inactive) | 0.21 | -0.86 (inactive) | -0.0122 (inactive) | -0.185 (inactive) | -0.755 (inactive) | 1.73 | 0.102 | 0.272 | 0.422 | -1.12
CC(CO)N1C(=O)[C@@H]2[C@H]3C(=O)OCC=C[C@H]3OC23C=CCN(c2ccc(Cl)cc2)C(=O)[C@@H]13 (stereo not given in full) | -0.715 | -1.39 | 0.0657 | -2.3 | -2.57 | -1.07 | 1.18 | -2.1 | -1.81 | -0.619 (inactive) | -0.691 | 0.359 (inactive) | 2.78 (inactive) | 0.866 (inactive) | 0.154 (inactive) | -2.13 | -0.26 | -2.73 | -2.95 | -0.721
COCCOC(=O)N1C(=O)[C@@]2(c3cc(C#CCNC(N)=O)ccc31)[C@H](c1ccc(O)cc1)N1[C@H](c3ccccc3)[C@H](c3ccccc3)OC(=O)[C@H]1[C@@H]2C(N)=O | -0.685 | -0.703 | -0.529 | -1.39 | -1.91 | -0.93 | 0.902 | -1.72 | -1.18 | -1.03 (inactive) | -0.503 | -0.522 (inactive) | 0.175 (inactive) | 0.224 (inactive) | 0.645 (inactive) | -1.53 | -0.331 | -0.57 | -0.934 | -1.56
